Active and inactive are the calls of the source. The calls were made as follows: active = hit-call score of the fitted dose curve at least 0.9, where 1 is the maximum; inactive = score below 0.9.

Read-out in test [1]: Monokine induced gamma interferon (MIG), CXCL9 (gene 4283)
Nature of the test: BSK_hDFCGF_MIG: BioMAP Diversity Plus: hDFCGF Assay for Monokine induced gamma interferon (MIG) Biomarker Activity (AID 2283063). The following applies: primary human foreskin fibroblasts; actives raise or lower the signal. The method in brief: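 ELISA read-out of MIG from primary human dermal fibroblasts 24 h post-dosing. Gain or loss of signal fitted bidirectionally, DMSO as baseline.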

Read-out in test [2]: Vascular cell adhesion molecule 1 (VCAM1), VCAM1 (gene 7412)
Nature of the test: BSK_hDFCGF_VCAM1: BioMAP Diversity Plus: hDFCGF Assay for Vascular cell adhesion molecule 1 (VCAM1) Biomarker Activity (AID 2283065). As to conditions: primary human foreskin fibroblasts; actives raise or lower the signal. A digest of the protocol: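 Primary human foreskin fibroblasts (hDFCGF system) were dosed with chemical and VCAM-1 was measured by ELISA 24 h later. Bidirectional curve fitting used DMSO as negative control and activity baseline.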

Read-out in test [3]: Plasminogen activator inhibitor-1 (PAI1), SERPINE1 (gene 5054)
Briefly: BSK_hDFCGF_PAI1: BioMAP Diversity Plus: hDFCGF Assay for Plasminogen activator inhibitor-1 (PAI1) Biomarker Activity (AID 2283066). As to conditions: primary human foreskin fibroblasts; actives raise or lower the signal. The method in brief: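 Human foreskin fibroblast primary cells, 24 h chemical exposure; PAI-1 measured by ELISA. Bidirectional fitting relative to DMSO; parallel cultures stained with SRB for total protein to flag overt cytotoxicity.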

Read-out in test [4]: Intercellular Adhesion Molecule 1 (ICAM1), ICAM1 (gene 3383)
Briefly: BSK_KF3CT_ICAM1: BioMAP Diversity Plus: KF3CT Assay for Intercellular Adhesion Molecule 1 (ICAM1) Biomarker Activity (AID 2283067). The following applies: primary human keratinocytes with fibroblasts; actives raise or lower the signal. A digest of the protocol:
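Human keratinocyte plus foreskin fibroblast primary co-culture was exposed to chemical for 24 h. ICAM-1 was then quantified by ELISA, and the data were fit bidirectionally against DMSO as the negative control and baseline.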

Read-out in test [5]: Interferon-gamma inducible Protein 10 (IP10), CXCL10 (gene 3627)
Nature of the test: BSK_KF3CT_IP10: BioMAP Diversity Plus: KF3CT Assay for Interferon-gamma inducible Protein 10 (IP10) Biomarker Activity (AID 2283068). The following applies: primary human keratinocytes with fibroblasts; actives raise or lower the signal. A digest of the protocol: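 In a primary skin co-culture of keratinocytes and fibroblasts, IP-10 is quantified by ELISA at 24 h after dosing. SRB staining of parallel wells monitors overt toxicity. Curves are fitted both directions against DMSO.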

Test [6] is described as follows: BSK_KF3CT_SRB: Viability Assessment in the BioMAP Diversity Plus: KF3CT Assay (AID 2283069).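 Also: total protein by sulforhodamine B staining as a cytotoxicity measure; read 24 h after compound addition.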 As to conditions: primary human keratinocytes with fibroblasts. A digest of the protocol:
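Human primary keratinocyte plus foreskin fibroblast co-culture exposed to chemicals for 24 h. Total protein measured by 0.1% sulforhodamine B staining after 10% TCA fixation, read at 560 nm; bidirectional fitting versus DMSO baseline.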

Read-out in test [7]: Interleukin-1 alpha (IL1a), IL1A (gene 3552)
Briefly: BSK_KF3CT_IL1a: BioMAP Diversity Plus: KF3CT Assay for Interleukin-1 alpha (IL1a) Biomarker Activity (AID 2283070). The following applies: primary human keratinocytes with fibroblasts; actives raise or lower the signal. A digest of the protocol:
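Human keratinocyte plus foreskin fibroblast primary co-culture, sampled 24 h after chemical dosing. IL-1a measured by ELISA; responses fitted bidirectionally against DMSO baseline (negative control), so gain or loss of signal both count.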

Read-out in test [8]: TIMP metallopeptidase inhibitor 2 (TIMP2), TIMP2 (gene 7077)
Nature of the test: BSK_KF3CT_TIMP2: BioMAP Diversity Plus: KF3CT Assay for TIMP metallopeptidase inhibitor 2 (TIMP2) Biomarker Activity (AID 2283071). As to conditions: primary human keratinocytes with fibroblasts; actives raise or lower the signal. The method in brief: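 Co-culture of human primary keratinocytes and foreskin fibroblasts, measured 24 h after chemical dosing. TIMP-2 quantified by ELISA and fitted in both directions relative to DMSO. Cytotoxicity checked in parallel cultures by SRB total-protein staining.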

Read-out in test [9]: Transforming growth factor beta 1 (TGFb1), TGFB1 (gene 7040)
Nature of the test: BSK_KF3CT_TGFb1: BioMAP Diversity Plus: KF3CT Assay for Transforming growth factor beta 1 (TGFb1) Biomarker Activity (AID 2283072). The following applies: primary human keratinocytes with fibroblasts; actives raise or lower the signal. The method in brief: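 Human keratinocyte/foreskin fibroblast co-culture; TGF-b1 measured by ELISA 24 h after dosing, fitted bidirectionally versus DMSO. Cytotoxicity checked in parallel cultures by total protein (SRB staining, 560 nm).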

Read-out in test [10]: C-C motif chemokine 2 (Homo sapiens) (UniProt P13500)
Nature of the test: BSK_KF3CT_MCP1: BioMAP Diversity Plus: KF3CT Assay for Monocyte Chemoattractant Protein 1 (MCP1/CCL2) Biomarker Activity (AID 2283073). As to conditions: primary human keratinocytes with fibroblasts; actives raise or lower the signal. A digest of the protocol:
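Human keratinocyte plus foreskin fibroblast primary co-culture exposed to chemical for 24 h. MCP-1 levels measured by ELISA. Bidirectional curve fitting relative to DMSO negative control as baseline.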

Read-out in test [11]: Matrix Metallopeptidase 9 (MMP9), MMP9 (gene 4318)
Nature of the test: BSK_KF3CT_MMP9: BioMAP Diversity Plus: KF3CT Assay for Matrix Metallopeptidase 9 (MMP9) Biomarker Activity (AID 2283074). The following applies: primary human keratinocytes with fibroblasts; actives raise or lower the signal. The method in brief:
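Keratinocyte plus foreskin fibroblast human primary skin co-culture was dosed with chemical and MMP-9 was quantified by ELISA 24 h later. Bidirectional curve fitting used DMSO as negative control and activity baseline.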

Read-out in test [12]: urokinase plasminogen activator (uPA), PLAU (gene 5328)
Briefly: BSK_KF3CT_uPA: BioMAP Diversity Plus: KF3CT Assay for urokinase plasminogen activator (uPA) Biomarker Activity (AID 2283075). The following applies: primary human keratinocytes with fibroblasts; actives raise or lower the signal. The method in brief: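 Human keratinocyte plus foreskin fibroblast primary co-culture exposed to chemical for 24 h. uPA levels were quantified by ELISA, and activity was fitted bidirectionally against a DMSO negative-control baseline.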

Read-out in a further test: CD40, CD40 (gene 958)
Nature of the test: BSK_LPS_CD40: BioMAP Diversity Plus: LPS Assay for CD40 Biomarker Activity (AID 2283076). As to conditions: primary human HUVEC with PBMC; actives raise or lower the signal. A digest of the protocol:
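Primary human umbilical vein endothelial cells co-cultured with peripheral blood mononuclear cells, LPS-stimulated, were dosed with chemical and read 24 h later. CD40 levels were measured by ELISA and fitted bidirectionally against DMSO as negative control and baseline.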

Read-out in test [13]: E-selectin (Homo sapiens) (UniProt P16581)
Nature of the test: BSK_LPS_Eselectin: BioMAP Diversity Plus: LPS Assay for Eselectin Biomarker Activity (AID 2283077). The following applies: primary human HUVEC with PBMC; actives raise or lower the signal. A digest of the protocol: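 Human umbilical vein endothelial cells co-cultured with peripheral blood mononuclear cells under LPS stimulation; E-selectin measured by ELISA 24 h after chemical dosing. Activity fitted bidirectionally against DMSO as negative control and baseline.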

Read-out in test [14]: Interleukin-8 (IL8), CXCL8 (gene 3576)
Briefly: BSK_LPS_IL8: BioMAP Diversity Plus: LPS Assay for Interleukin-8 (IL8) Biomarker Activity (AID 2283078). The following applies: primary human HUVEC with PBMC; actives raise or lower the signal. The method in brief:
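Human umbilical vein endothelial cells co-cultured with PBMC were stimulated with LPS; IL-8 levels were measured by ELISA 24 h after chemical dosing. Activity was fitted bidirectionally against DMSO as negative control and baseline.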

Test [15] can be described thus: BSK_LPS_SRB: Viability Assessment in the BioMAP Diversity Plus: LPS Assay (AID 2283079).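 Also: total protein by sulforhodamine B absorbance as a cytotoxicity measure; measured one day after compound addition.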 The following applies: primary human HUVEC with PBMC. A digest of the protocol:
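Human umbilical vein endothelial cells co-cultured with PBMC (LPS system) were dosed for 24 h. Total protein was stained with 0.1% sulforhodamine B after 10% TCA fixation, read at 560 nm, and fitted bidirectionally against DMSO baseline.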

Read-out in test [16]: Interleukin-1 alpha (IL1a), IL1A (gene 3552)
Briefly: BSK_LPS_IL1a: BioMAP Diversity Plus: LPS Assay for Interleukin-1 alpha (IL1a) Biomarker Activity (AID 2283080). The following applies: primary human HUVEC with PBMC; actives raise or lower the signal. The method in brief:
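Human umbilical vein endothelial cells co-cultured with peripheral blood mononuclear cells were LPS-stimulated and exposed to test chemicals for 24 h. IL-1 alpha was quantified by ELISA, with bidirectional curve fitting against DMSO as the negative control and baseline.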

Read-out in test [17]: Matrix Metallopeptidase 1 (MMP1), MMP1 (gene 4312)
Briefly: BSK_hDFCGF_MMP1: BioMAP Diversity Plus: hDFCGF Assay for Matrix Metallopeptidase 1 (MMP1) Biomarker Activity (AID 2283064). As to conditions: primary human foreskin fibroblasts; actives raise or lower the signal. A digest of the protocol: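 Primary human foreskin fibroblasts in the hDFCGF system were dosed with test chemical, and MMP1 was measured by ELISA 24 h later. Values come from bidirectional curve fitting against the DMSO baseline.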

Read-out in test [18]: Monocyte Chemoattractant Protein-1 (MCP1), CCL2 (gene 6347)
Nature of the test: BSK_LPS_MCP1: BioMAP Diversity Plus: LPS Assay for Monocyte Chemoattractant Protein-1 (MCP1) Biomarker Activity (AID 2283081). The following applies: primary human HUVEC with PBMC; actives raise or lower the signal. A digest of the protocol: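 HUVEC plus PBMC co-culture (human primary cells, LPS system) exposed to test chemical for 24 h; MCP-1 measured by ELISA. Bidirectional curve fitting against DMSO baseline; parallel SRB total-protein staining flags overt cytotoxicity.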

E-selectin (Homo sapiens), sequence (P16581 whole entry, looked up): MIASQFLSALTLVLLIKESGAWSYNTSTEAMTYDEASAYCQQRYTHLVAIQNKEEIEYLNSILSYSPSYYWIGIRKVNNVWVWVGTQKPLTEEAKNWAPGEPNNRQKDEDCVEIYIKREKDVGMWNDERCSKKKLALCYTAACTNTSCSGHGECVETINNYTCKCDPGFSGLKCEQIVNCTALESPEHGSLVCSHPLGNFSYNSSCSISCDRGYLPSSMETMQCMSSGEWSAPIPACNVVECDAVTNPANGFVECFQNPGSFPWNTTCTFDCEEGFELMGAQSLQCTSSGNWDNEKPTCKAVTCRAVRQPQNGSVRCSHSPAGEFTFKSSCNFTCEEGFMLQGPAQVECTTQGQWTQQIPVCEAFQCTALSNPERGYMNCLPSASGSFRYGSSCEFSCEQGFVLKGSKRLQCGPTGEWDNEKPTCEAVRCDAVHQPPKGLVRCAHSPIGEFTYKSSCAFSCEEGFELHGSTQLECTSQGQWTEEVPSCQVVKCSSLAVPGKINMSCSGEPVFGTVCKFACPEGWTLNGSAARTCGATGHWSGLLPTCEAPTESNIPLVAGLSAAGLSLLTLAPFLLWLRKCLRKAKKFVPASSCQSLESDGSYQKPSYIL

As for `CCCCCCCCCCCCCCCO`, the result in test [1], in test [2], in test [3], in test [4], in test [5] and in test [6] was inactive. The result in test [7], in test [8], in test [9], in test [10], in test [11] and in [12] was inactive. In addition, the result in test [13] was inactive. Moreover, the AC50 (commonly the concentration at which the activity in the assay is half-maximal) was 33.6 µM (active) in the test with CD40, CD40 (gene 958); 31.1 µM (active) in [14]; 31.7 µM (active) in [15]; 31.9 µM (active) in test [16].
In the case of `CC(C)=CCCC(C)=CC=O`, the outcome in [1], in test [17], in [2], in [4], in test [5] and in test [6] was inactive. Also, the outcome was “inactive” in test [8]; “inactive” in test [9]; “inactive” in [10]; “inactive” in test [11]; “inactive” in test [12]; “inactive” with CD40, CD40 (gene 958). Besides, the result in [13], in test [14], in [15], in test [16] and in test [18] was inactive.
As for `Cc1ccc(C)c(O)c1`, the result in test [1], in test [2], in [3], in test [4], in test [5] and in test [6] was inactive. Further, the result in test [7], in [8], in test [9], in test [10], in [11] and in [12] was inactive. Further, the outcome with CD40, CD40 (gene 958) is “inactive”; in [14] it was “inactive”; in test [15], “inactive”; in test [16] it was “inactive”; in test [18], “inactive”.
With `CCN(C(=O)c1cc(C)cc(OC[C@H](C)Nc2ccncc2)c1)C(C)C`, the result in test [1], in test [17], in test [2], in [4], in [5] and in test [6] was inactive. Moreover, the outcome in test [8] was “inactive”; in [9], “inactive”; in test [11] it was “inactive”; with CD40, CD40 (gene 958), “inactive”; in test [13] it was “inactive”; in test [14] it was “inactive”. Further, the outcome in test [15] and in test [16] was inactive. In addition, the AC50 in test [12] was 13.5 µM (active).

The values are drawn from PubChem BioAssay (EPA / NIEHS).
